This is part of a sample that, as a whole, favours compounds with a hit. Of some 83,000 tested, about 20% had one in any assay.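 How to read the values: 0–100, growth inhibition (40 = 60% inhibited); 0, no net growth; -100 to 0, cell death (-40 = 40% of starting cells died; -100 = all dead).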 Unmarked numbers belong to inactive results. Calls of active or inactive are those of the source. How the source made its calls: active means growth percent below 10; inactive means the rest.

Drawing on PubChem BioAssay (NCI), this text covers growth for nine molecules.

Some test systems named below: SK-MEL-2 melanoma; EKVX NSCLC; UO-31 renal; TK-10 renal; ACHN renal; CAKI-1 renal; A498 renal; CCRF-CEM leukemia; SR leukemia; RPMI-8226 leukemia; OVCAR-8 ovarian; OVCAR-5 ovarian; OVCAR-4 ovarian; SK-OV-3 ovarian; IGROV1 ovarian; OVCAR-3 ovarian; HS 578T breast; NCI/ADR-RES ovarian; MOLT-4 leukemia; SN12C renal.
Assay in all cases: NCI-60 one-dose screen, 48 h (100 = growth as untreated, 0 = no growth, -100 = all killed)
Conditions in all cases: 10 µM unless noted

With `O=C1NN(C(=O)c2ccccc2)C(c2ccc(Cl)c(Cl)c2)=C/C1=C\c1ccccc1[N+](=O)[O-]`, the growth with SK-MEL-2 melanoma is 10.9% [6.75 µM]; in the test with EKVX NSCLC it was 32% [6.75 µM]; with UO-31 renal it was -3.12% [6.75 µM] (active); in the test with TK-10 renal it was 42.1% [6.75 µM]; in the test on ACHN renal it was 24% [6.75 µM]; with CAKI-1 renal it was 24.1% [6.75 µM]. Also, the growth is -10.9% [6.75 µM] (active) in the test on A498 renal; 17.4% [6.75 µM] in the test on CCRF-CEM leukemia; 6.01% [6.75 µM] (active) with SR leukemia; 2.27% [6.75 µM] (active) with RPMI-8226 leukemia; 30.3% [6.75 µM] with OVCAR-8 ovarian; -18.6% [6.75 µM] (active) in the test on OVCAR-5 ovarian. In addition, the growth in the test on OVCAR-4 ovarian was 12.2% [6.75 µM]; in the test with SK-OV-3 ovarian it was 37.1% [6.75 µM]; in the test on IGROV1 ovarian, 19.3% [6.75 µM]; with OVCAR-3 ovarian it was 15.9% [6.75 µM]; in the test on HS 578T breast, 30.8% [6.75 µM]; in the test with NCI/ADR-RES ovarian, 17.7% [6.75 µM].
On to `CNC1=C([N+](=O)[O-])C(c2ccccc2O)C(C#N)=C(c2cccs2)O1` (stereo not drawn), for which the growth with SK-MEL-2 melanoma is 74.2%; in the test with EKVX NSCLC, 97.2%; with UO-31 renal it was 70.5%; in the test with TK-10 renal it was 100%; in the test with ACHN renal, 94.8%; in the test with CAKI-1 renal, 78%. The growth with A498 renal is 110%; in the test on CCRF-CEM leukemia, 85.4%; in the test with SR leukemia it was 48.6%; with RPMI-8226 leukemia, 100%; with OVCAR-8 ovarian, 94.2%; in the test on OVCAR-5 ovarian, 104%. Moreover, the growth in the test on OVCAR-4 ovarian was 82.4%; in the test on SK-OV-3 ovarian it was 94.5%; in the test on OVCAR-3 ovarian it was 92%; with HS 578T breast it was 92.3%; with NCI/ADR-RES ovarian, 102%.
With `CC(=O)Nc1c(Br)cc2c(c1Br)Cc1cc(Br)ccc1-2`, the growth in the test on SK-MEL-2 melanoma was 99.6%; in the test with EKVX NSCLC, 55.3%; in the test with UO-31 renal it was 67.3%; in the test with TK-10 renal it was 109%; in the test on ACHN renal, 60.8%; in the test on CAKI-1 renal, 81.1%. The growth in the test on CCRF-CEM leukemia was 66.4%; in the test with MOLT-4 leukemia, 76.9%; in the test on SR leukemia it was 54.4%; in the test with RPMI-8226 leukemia it was 83%; in the test with OVCAR-8 ovarian, 68.7%; in the test with OVCAR-5 ovarian, 108%. For the same molecule, the growth in the test on OVCAR-4 ovarian was 9.85% (active); with SK-OV-3 ovarian, 85.7%; with IGROV1 ovarian, 45%; in the test on OVCAR-3 ovarian, 87%; in the test with HS 578T breast, -7.93% (active); in the test with NCI/ADR-RES ovarian it was 76.1%.
Regarding `COc1ccc2c(c1)N(Cc1ccc(Cl)cc1)CCC2N1CCCC1=O` (stereo not drawn), the growth in the test on SK-MEL-2 melanoma is 64.4%; with EKVX NSCLC, 36.9%; with SN12C renal it was 39.2%; in the test with TK-10 renal it was 55.3%; in the test on ACHN renal it was 53.3%; in the test on CAKI-1 renal it was 40.8%. For the same molecule, the growth was -7.14% (active) with A498 renal; 34.5% with MOLT-4 leukemia; 34.2% in the test on SR leukemia; 50% in the test on OVCAR-8 ovarian; 66% in the test with OVCAR-5 ovarian; 34% in the test with OVCAR-4 ovarian. Further, the growth in the test on SK-OV-3 ovarian is 43.4%; in the test with IGROV1 ovarian, 13.2%; in the test on OVCAR-3 ovarian, 43.8%; in the test on HS 578T breast, 10.7%; with NCI/ADR-RES ovarian, 53.3%.
`Cc1cc(N)cc(C)c1-c1c(Br)cc(N)cc1Br`: the growth in the test on SK-MEL-2 melanoma is 26.6%; with EKVX NSCLC it was 51.8%; with UO-31 renal, 36.1%; in the test with TK-10 renal, 22.3%; in the test with ACHN renal, 56.2%; in the test with CAKI-1 renal, 35%. For the same molecule, the growth was 27.9% in the test on A498 renal; 8.42% (active) in the test with CCRF-CEM leukemia; 35.1% in the test on MOLT-4 leukemia; 9.99% (active) with SR leukemia; 31% in the test with OVCAR-8 ovarian; 45.9% in the test with OVCAR-5 ovarian. Besides, the growth is 61.9% in the test on OVCAR-4 ovarian; 6.33% (active) in the test with SK-OV-3 ovarian; 21% with IGROV1 ovarian; 1.61% (active) in the test with OVCAR-3 ovarian; 34.1% in the test with HS 578T breast; -1.83% (active) in the test on NCI/ADR-RES ovarian.
With `Nc1nc(N)c2cc(NCc3ccc(Cl)c(Cl)c3)ccc2n1`, the growth with SK-MEL-2 melanoma is -79.2% (active); with EKVX NSCLC, -78.8% (active); in the test on UO-31 renal, -75.4% (active); in the test with TK-10 renal, -93.8% (active); in the test on ACHN renal it was -94.8% (active); in the test with CAKI-1 renal it was -68.4% (active). Also, the growth with A498 renal is 34.2%; with CCRF-CEM leukemia, -49.2% (active); in the test on MOLT-4 leukemia, -55.6% (active); in the test on SR leukemia, -53.9% (active); with RPMI-8226 leukemia it was -42% (active); in the test on OVCAR-8 ovarian, -78.8% (active). For the same molecule, the growth in the test on OVCAR-5 ovarian is -92.5% (active); with OVCAR-4 ovarian, -86.9% (active); with SK-OV-3 ovarian it was -99.7% (active); with IGROV1 ovarian it was -58.8% (active); in the test with OVCAR-3 ovarian, -95.3% (active); in the test on HS 578T breast, -48.6% (active).
As for `Fc1ccc(-c2cnc3nonc3n2)c(F)c1`, the growth in the test with SK-MEL-2 melanoma is 108%; with EKVX NSCLC, 108%; in the test on UO-31 renal, 89.1%; in the test with TK-10 renal, 121%; in the test with ACHN renal, 95.2%; with CAKI-1 renal, 96.3%. Moreover, the growth in the test on A498 renal is 80.9%; in the test with CCRF-CEM leukemia, 46.1%; in the test with MOLT-4 leukemia, 77.6%; in the test with SR leukemia, 74.5%; in the test on OVCAR-8 ovarian, 102%; in the test on OVCAR-5 ovarian, 96.8%. The growth was 93.3% with OVCAR-4 ovarian; 92.1% in the test on SK-OV-3 ovarian; 108% in the test on IGROV1 ovarian; 81.5% in the test on OVCAR-3 ovarian; 98.1% in the test on HS 578T breast; 104% in the test with NCI/ADR-RES ovarian.
For `N#Cc1ccc(-c2ccc(-c3cccs3)o2)cc1F`, the growth with SK-MEL-2 melanoma is 70.8%; in the test on SN12C renal, 89.1%; in the test on UO-31 renal, 73.7%; with TK-10 renal, 89.9%; in the test with ACHN renal, 64%; in the test with CAKI-1 renal it was 78.1%. For the same molecule, the growth with A498 renal is 95.9%; with SR leukemia, 85%; in the test with RPMI-8226 leukemia it was 70.7%; with OVCAR-8 ovarian, 64.2%; in the test on OVCAR-5 ovarian, 101%; in the test with OVCAR-4 ovarian it was 77.5%. Further, the growth was 52.1% in the test with SK-OV-3 ovarian; 82.4% in the test on IGROV1 ovarian; 80.5% with OVCAR-3 ovarian; 51.2% with HS 578T breast; 72.1% in the test on NCI/ADR-RES ovarian.
On to `COC(=O)[C@H](Cc1cn(C)cn1)NC(=O)[C@H](CC(C)C)NC(=O)Nc1cc(C(F)(F)F)cc(C(F)(F)F)c1`, for which the growth was -95.4% [100 µM] (active) with SK-MEL-2 melanoma; -92.8% [100 µM] (active) with SN12C renal; -96.7% [100 µM] (active) in the test on UO-31 renal; -98.5% [100 µM] (active) in the test with TK-10 renal; -100% [100 µM] (active) with ACHN renal; -99.2% [100 µM] (active) in the test on CAKI-1 renal. Also, the growth with A498 renal is -93.8% [100 µM] (active); in the test on MOLT-4 leukemia, -57.2% [100 µM] (active); in the test with SR leukemia, -46.5% [100 µM] (active); in the test on RPMI-8226 leukemia it was -53.4% [100 µM] (active); in the test with OVCAR-5 ovarian it was -98.6% [100 µM] (active); in the test with OVCAR-4 ovarian, -97% [100 µM] (active). Moreover, the growth was -100% [100 µM] (active) with SK-OV-3 ovarian; -89.2% [100 µM] (active) in the test on IGROV1 ovarian; -98.8% [100 µM] (active) in the test on OVCAR-3 ovarian; -17.3% [100 µM] (active) with HS 578T breast; -67.3% [100 µM] (active) in the test with NCI/ADR-RES ovarian.
